From article PMC5540273 (PLoS ONE, 2017)

Experiments:
Conditions in all cases: concentration: 1 μM, replicates: in singlicate; n = 1
MTOR = test system: MTOR
MUSK = test system: MUSK
MYLK2 = test system: MYLK2
MYLK4 = test system: MYLK4
MYLK = test system: MYLK
MYO3A = test system: MYO3A
MYO3B = test system: MYO3B
NDR1 = test system: T1, NDR1
T1 construct: gene STK38

NDR2 = test system: NDR2
NEK10 = test system: NEK10
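Note: KINOMEscan kinase panel screen.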

| Compound | %Inh (MTOR) [%] | %Inh (MUSK) [%] | %Inh (MYLK2) [%] | %Inh (MYLK4) [%] | %Inh (MYLK) [%] | %Inh (MYO3A) [%] | %Inh (MYO3B) [%] | %Inh (NDR1) [%] | %Inh (NDR2) [%] | %Inh (NEK10) [%] |
| --- | --- | --- | --- | --- | --- | --- | --- | --- | --- | --- |
| Cc1ccc(NC(=O)c2cccc(N3CCCCC3)c2)cc1-c1ccc(C(=O)NCC2CC2)cc1 [GSK1917008] | 14 | 1 | 9 | 9 | 17 | 0 | 12 | 0 | 0 | 0 |
| COc1ccc(C2=C(Nc3cccc(O)c3)C(=O)NC2=O)cc1 [SB-390766] | 31 | 3 | 12 | 4 | 3 | 0 | 0 | 9 | 0 | 42 |
| CCOc1nccc(-c2c(-c3ccc(F)cc3)ncn2C2CCNCC2)n1 [SB-249175] | 0 | 0 | 0 | 19 | 31 | 90 | 0 | 6 | 12 | 27 |
| Cc1ccc(C)c(NC(=O)Nc2ccc(C)c(-c3ccc(C(=O)Nc4ccncc4)cc3)c2)c1 [GSK1398473] | 17 | 0 | 0 | 0 | 0 | 0 | 0 | 29 | 0 | 18 |
| Cc1ccc(-c2ccc3occ(-c4ccc(S(C)=O)cc4)c3c2)nn1 (stereo not drawn) | 17 | 3 | 11 | 0 | 0 | 0 | 1 | 2 | 15 | 25 |
| Cn1cc(-c2ccc3c(c2)CCN3C(=O)Cc2cc(F)cc(F)c2F)c2c(N)ncnc21 [GSK2634140] | 15 | 28 | 82 | 0 | 11 | 38 | 1 | 0 | 0 | 10 |
| Cc1ccc(O)cc1Nc1ccnc2cc(-c3ccc(CN4CCCCC4)o3)ccc12 [GW557777] | 0 | 3 | 0 | 2 | 9 | 4 | 0 | 0 | 4 | 0 |
| CC(C)c1nc(-c2cccc(NS(=O)(=O)c3c(F)cccc3F)c2)c(-c2ccnc(Nc3ccc(N4CCOCC4)nc3)n2)s1.Cl [GSK1723980] | 7 | 0 | 0 | 0 | 6 | 25 | 47 | 32 | 0 | 9 |
| Nc1cccc(-c2ccc3c(N)n[nH]c3c2)c1 [GSK2193613] | 13 | 20 | 92.3 | 96.9 | 40 | 45 | 0 | 27 | 13 | 10 |
| Cc1ccc(NC(=O)c2ccc(Cl)c(Cl)c2)cc1-c1ccc(C(=O)Nc2ccncc2)cc1 [GSK1398460] | 0 | 6 | 0 | 5 | 27 | 0 | 0 | 14 | 0 | 0 |
| CC(C)c1nc(-c2ccc(F)c(NS(=O)(=O)c3c(F)cccc3F)c2)c(-c2ccnc(Nc3ccc(N4CCOCC4)nc3)n2)s1 [GSK1804250] | 32 | 8 | 2 | 1 | 7 | 51 | 54 | 23 | 0 | 7 |
| CCNc1nccc(-c2c(-c3ccc(F)cc3)ncn2C2CCN(C)CC2)n1 | 0 | 97.7 | 0 | 0 | 0 | 5 | 0 | 3 | 5 | 0 |
| O=C(Nc1c(F)cccc1F)c1cc(C(=O)c2ccccc2F)c[nH]1 [GSK1326180] | 18 | 0 | 4 | 6 | 0 | 0 | 0 | 0 | 2 | 9 |
| Fc1cc(Cl)ccc1Nc1ccnc2cc(-c3ccc(CN4CCSCC4)o3)ccc12 [GW560106] | 6 | 0 | 13 | 0 | 38 | 38 | 0 | 12 | 31 | 15 |
| O=C(Nc1n[nH]c2cc(-c3cccs3)ccc12)C1CC1 [SB-731284] | 42 | 0 | 87 | 24 | 52 | 0 | 0 | 27 | 0 | 27 |
| N#CC1(c2cccc(C(=O)Nc3cccc(Oc4ccc5nc(NC(=O)C6CC6)sc5n4)c3)c2)CC1 | 3 | 0 | 0 | 0 | 23 | 0 | 0 | 18 | 0 | 0 |
| CN(C)CCOc1ccc(-c2cc(-c3ccc(Cl)c(O)c3)c(-c3ccncc3)[nH]2)cc1.Cl.Cl [SB-684387] | 19 | 0 | 28 | 9 | 18 | 39 | 13 | 35 | 42 | 0 |

| Compound | %Inh (MTOR) [%] | %Inh (MUSK) [%] | %Inh (MYLK2) [%] | %Inh (MYLK4) [%] | %Inh (MYLK) [%] | %Inh (MYO3A) [%] | %Inh (MYO3B) [%] | %Inh (NDR1) [%] | %Inh (NDR2) [%] | %Inh (NEK10) [%] |
| --- | --- | --- | --- | --- | --- | --- | --- | --- | --- | --- |
| COc1cc(Nc2nccc(N3CCC(NS(=O)(=O)c4ccc(NC(C)=O)cc4)CC3)n2)cc(OC)c1OC [GSK1379825] | 16 | 14 | 61 | 0 | 1 | 0 | 0 | 0 | 0 | 17 |
| Cn1cc(-c2ccc3c(c2)CCN3C(=O)Cc2cc(F)cc(C(F)(F)F)c2)c2c(N)ncnc21 [GSK2635225] | 35 | 28 | 27 | 1 | 12 | 42 | 0 | 25 | 13 | 6 |
| CC(=O)Nc1cn2nc(Oc3cccc(NC(=O)c4cccc(C(F)(F)F)c4)c3)ccc2n1 | 11 | 21 | 0 | 3 | 44 | 5 | 9 | 8 | 0 | 0 |
| COc1cccc(C2=C(Nc3cccc(O)c3)C(=O)NC2=O)c1 [SB-390771] | 38 | 0 | 0 | 6 | 27 | 17 | 0 | 18 | 0 | 67 |
| Cc1cc(-c2c(-c3ccc(F)cc3)ncn2CCCN2CCOCC2)nc(N)n1 [SB-222517] | 0 | 14 | 1 | 14 | 17 | 17 | 30 | 43 | 14 | 16 |
| O=C(O)C(F)(F)F.O=c1[nH]ccc2nc(N[C@@H]3CCNC3)nc(Nc3cc(Cl)cc(Cl)c3)c12 [GSK2188764] | 9 | 3 | 50 | 36 | 92.4 | 59 | 0 | 82 | 68 | 81 |
| COc1ccc(C)c(Nc2ccnc(Nc3ccc(-c4cnc[nH]4)cc3)n2)c1.Cl [GW784041] | 0 | 0 | 7 | 0 | 18 | 11 | 27 | 22 | 0 | 0 |
| Cc1nn2c(=O)cc(N3CCO[C@H](C)C3)nc2n1Cc1cccc(Cl)c1Cl [GSK2373693] | 61 | 14 | 6 | 2 | 0 | 0 | 0 | 0 | 0 | 0 |
| Cl.N#CCc1ccc(Nc2nccc(Nc3ccc(Oc4ccccc4)cc3)n2)cc1 [GW639905] | 24 | 14 | 1 | 9 | 0 | 0 | 3 | 0 | 0 | 8 |
| Cc1cc(-c2ccnc(Nc3cccc(C#N)c3)n2)cc(C)c1O [GSK1440913] | 7 | 25 | 76 | 100 | 13 | 0 | 0 | 10 | 12 | 20 |
| Cc1ccc(NC(=O)c2ccnc(N3CCCCC3)c2)cc1-c1ccc(C(=O)NCC2CC2)cc1 [GW775610] | 9 | 0 | 15 | 0 | 0 | 0 | 3 | 0 | 5 | 0 |
| Nc1ncc(-c2ccc3nccc(-c4ccncc4)c3c2)cc1S(=O)(=O)N1CCCCC1 [GSK1693850] | 100 | 0 | 0 | 10 | 22 | 22 | 0 | 30 | 2 | 54 |
| COc1cccc(NC(=O)NCCNc2ccnc(Nc3ccc(F)cc3)n2)c1 [GSK1379879] | 32 | 5 | 0 | 0 | 16 | 22 | 0 | 18 | 0 | 0 |
| O=C(Nc1n[nH]c2nc(-c3cccc(O)c3)ccc12)C1CC1 [SB-711805] | 0 | 0 | 97.2 | 13 | 98.4 | 18 | 0 | 0 | 0 | 0 |
| CSc1ccc(NC2=C(c3ccc(Cl)cc3)C(=O)NC2=O)cc1 [SB-317658] | 0 | 34 | 10 | 24 | 0 | 18 | 20 | 9 | 9 | 14 |
| O=C(Nc1n[nH]c2nc(-c3ccccc3O)ccc12)C1CC1 [SB-711880] | 16 | 0 | 85 | 0 | 28 | 36 | 1 | 6 | 0 | 0 |
